Compound activity: PubChem BioAssay, Pan Lab, Icahn School of Medicine at Mount Sinai
RBX1-CUL1 inh: inhibitors of human ROC1-CUL1 ubiquitin ligase activity; P62877+Q13616; in vitro K48 di-Ub FRET, acceptor:donor ratio, 45 min; inhibition, % at 10 µM; hit rate 0.6% among 140,000; AID 1347404; in the data active = inhibition above about 25%
Starred values were filed as active, the others as inactive. Many of the other results were omitted from the sample, so hits are more common in it than they were.

`Cc1cccc2c(C(=O)O)cc(-c3ccc(-c4ccccc4)cc3)nc12` gave RBX1-CUL1 inh -4.
`O=C(CN1C(=O)c2cccc3cccc1c23)Nc1ccc2c(c1)OCO2` gave RBX1-CUL1 inh 1.
Screening CCOc1cc(C(c2c(C)[nH]n(-c3ccccc3)c2=O)c2c(C)[nH]n(-c3ccccc3)c2=O)ccc1OCc1ccc(Cl)cc1 returned RBX1-CUL1 inh 19.
Screening COc1ccc(C2NC(=O)N=C(C)C2C(=O)Nc2ccccc2)cc1OC (stereo unspecified) returned RBX1-CUL1 inh -5.
COc1ccccc1N1CCN(C(=O)CCCOc2ccc(Cl)cc2)CC1 was read as RBX1-CUL1 inh -4.
Screening O=C1NN(c2ccc(F)c(Cl)c2)C(=O)/C1=C\c1ccc(F)cc1 returned RBX1-CUL1 inh 77*.
`Cc1ccc(N2C(=O)NC(=O)/C(=C\c3cccs3)C2=O)cc1C` gave RBX1-CUL1 inh -8.
For CCCNC(=O)c1nnn(-c2ccccc2F)c1C the results were RBX1-CUL1 inh 8.
For COc1ccc2c(c1)CCc1sc(NC(=O)c3ccc(Cl)cc3)nc1-2 the results were RBX1-CUL1 inh 11.
Screening c1cnn(CCCN2CCc3onc(-c4ccc5c(c4)OCO5)c3C2)c1 returned RBX1-CUL1 inh 2.
`CSC1=N/C(=C\c2ccc(OC3CCCC3)cc2)C(=O)S1` gave RBX1-CUL1 inh 5.
For CCCCn1c(C)c(C)n2c3c(=O)[nH]c(=O)n(C)c3nc12 the results were RBX1-CUL1 inh 4.
`O=C(Cn1nnnc1CN1CCc2ccccc2C1)N1CCCC1c1nccs1` (stereo unspecified) gave RBX1-CUL1 inh 2.
Screening CC(=O)Nc1nnc(SCc2ccccc2Cl)s1 returned RBX1-CUL1 inh 3.
`COc1ccc(-c2csc(NNC(=O)c3cc(OC)c(OC)c(OC)c3)n2)cc1` gave RBX1-CUL1 inh 3.
For Cc1cc(/C=C2/SC(=S)NC2=O)c(C)n1-c1ccccc1 the results were RBX1-CUL1 inh 2.
For COC(=O)c1ccc(-c2nc(CN(C)C3CCOCC3)c(C)o2)cc1 the results were RBX1-CUL1 inh 10.
CCc1ccc(/C=C2\C(=O)NC(=S)N(C)C2=O)cc1 was read as RBX1-CUL1 inh -2.
Cc1ccccc1CCC1CCCN(C(=O)CCN2CCCO2)C1 (stereo unspecified) was read as RBX1-CUL1 inh 4.
Screening COc1cc(Br)cc(/C=N/NC(=O)CSc2nnc(-c3ccc(C)cc3)n2C)c1O returned RBX1-CUL1 inh 17.
`COc1ccccc1NC(=O)Nc1ccnn1C1CCN(C(=O)C2CCCO2)CC1` (stereo unspecified) gave RBX1-CUL1 inh -8.
Screening O=c1c(-c2ccccc2)c1-c1ccccc1 returned RBX1-CUL1 inh 0.
Screening CC1=NC(=S)NC(c2ccc(OCc3ccccc3)cc2)C1C(=O)OCc1ccccc1 (stereo unspecified) returned RBX1-CUL1 inh -6.
Screening COc1cccc(-n2c(C)cn3c4c(=O)[nH]c(=O)n(C)c4nc23)c1 returned RBX1-CUL1 inh 2.
COC(=O)COc1ccccc1/C=C1\C(=O)NC(=O)N(c2ccc(C34CC5CC(CC(C5)C3)C4)cc2)C1=O was read as RBX1-CUL1 inh 41*.
For O=C(CN1C(=O)S/C(=C\c2cccn2-c2cccc(C(=O)O)c2)C1=O)Nc1ccc(Cl)cc1 the results were RBX1-CUL1 inh 49*.
`Cc1ccc(N2C(=O)/C(=C\c3ccc(-c4ccc(Br)cc4[N+](=O)[O-])o3)C(=O)N(c3ccccc3)C2=S)cc1C` gave RBX1-CUL1 inh 56*.
Screening COc1ccc(NC(=O)c2c(C)noc2C)cc1Cl returned RBX1-CUL1 inh 5.
For CCn1cc([N+](=O)[O-])c(C(=O)N2N=C3/C(=C/c4ccc(N5CCOCC5)cc4)CCCC3C2c2ccc(N3CCOCC3)cc2)n1 (stereo unspecified) the results were RBX1-CUL1 inh 5.
Screening O=C1NC(=S)N(c2cccc(Cl)c2Cl)C(=O)/C1=C/c1ccc(N2CCOCC2)cc1 returned RBX1-CUL1 inh 29*.
Screening CC1(C)CC(N=C2C=C(C(C)(C)C)C(=O)C(C(C)(C)C)=C2)CC(C)(C)N1 returned RBX1-CUL1 inh -7.
For Cc1cc(C(=O)N2CCN(C3CCCCC3)CC2)cs1 the results were RBX1-CUL1 inh 10.
Screening Cc1c(-c2ccc(O)c(O)c2)oc2ccccc2c1=O returned RBX1-CUL1 inh 93*.
`CCCCC(CC)C(=O)Nc1ccc(Br)cc1` (stereo unspecified) gave RBX1-CUL1 inh -3.
Screening Cc1ccc(OCCCCN2CCNCC2)c(C(C)(C)C)c1 returned RBX1-CUL1 inh 25*.
`Cc1ccc(S(=O)(=O)Oc2cccc(/C=C3/C(=N)N4N=C(CC(C)C)SC4=NC3=O)c2)cc1` gave RBX1-CUL1 inh 1.
`O=C(c1cccc(C(F)(F)F)c1)C1CCCN(C(=O)CCN2CCCCC2=O)C1` (stereo unspecified) gave RBX1-CUL1 inh 9.
Screening CCOC(=O)C(C(=O)OCC)c1nc(OC)nc(C(C(=O)OCC)C(=O)OCC)n1 returned RBX1-CUL1 inh 6.
`Nc1ccc(C(=O)N(Cc2ccccc2)Cc2ccccc2)c(C(=O)O)c1` gave RBX1-CUL1 inh -6.
Cc1nc(SCCN2CCOCC2)cc(-c2ccccc2)n1 was read as RBX1-CUL1 inh -3.
Screening CNc1ncnc(Sc2c(Br)c(=O)n(C)c(=O)n2C)c1N returned RBX1-CUL1 inh 81*.
For CCC(Sc1nc(C(C)C)cc(=O)[nH]1)C(=O)O (stereo unspecified) the results were RBX1-CUL1 inh 0.
For Cn1c(=O)c2c(nc(NCCN)n2Cc2ccc(Cl)cc2)n(C)c1=O the results were RBX1-CUL1 inh 27*.
CCc1cccc2c1=NC(=O)C=2c1sc(Nc2cccc(Cl)c2)nc1O was read as RBX1-CUL1 inh -7.
Cc1[nH]n(-c2ccccc2)c(=O)c1C(c1ccc(OCc2ccc(F)cc2)cc1)c1c(C)[nH]n(-c2ccccc2)c1=O was read as RBX1-CUL1 inh -7.
CC1=NOC(=O)/C1=C\c1cccs1 was read as RBX1-CUL1 inh 9.
For O=C(Cc1cccs1)Nc1ccccc1O the results were RBX1-CUL1 inh -6.
COc1ccccc1C(c1c(C)[nH]n(-c2ccccc2)c1=O)c1c(C)[nH]n(-c2ccccc2)c1=O was read as RBX1-CUL1 inh 27*.
Screening O=S(=O)(c1ccccc1)c1nc(Cl)ns1 returned RBX1-CUL1 inh 8.
C=CCN1C(=O)C(Cc2ccccc2)C(=O)N=C1SCC(=O)N1CCOCC1 (stereo unspecified) was read as RBX1-CUL1 inh 6.
O=C1C(Sc2ncn[nH]2)=CC(=NS(=O)(=O)c2ccc(Cl)cc2)c2ccccc21 was read as RBX1-CUL1 inh 90*.
Screening Cc1ccc(NC(=O)c2c(N)sc3c2CCCCC3)c(C)c1 returned RBX1-CUL1 inh 65*.
For CC(=O)c1cc2c3c(c1)C1C=CCC1C(c1ccc([N+](=O)[O-])cc1)N3CC1CC=CC21 (stereo unspecified) the results were RBX1-CUL1 inh -2.
C=CCN1C(=O)NC(=O)/C(=C/c2ccccc2OCc2ccc(Cl)cc2Cl)C1=O was read as RBX1-CUL1 inh -5.
`Oc1ccc(-c2cnc3ccccc3n2)cc1` gave RBX1-CUL1 inh 3.
`CC12CCCCC1C2C(=O)N/N=C/c1ccccc1Cl` (stereo unspecified) gave RBX1-CUL1 inh 0.
`CCOC(=O)c1c(NC(=O)C2CCC2)sc2c1CCC(c1ccccc1)C2` (stereo unspecified) gave RBX1-CUL1 inh 8.
For COc1cc(/C=C2\C(=O)NN(c3ccc(C)cc3)C2=O)cc(Br)c1O the results were RBX1-CUL1 inh 12.
For COc1ccc(C(=O)Nc2ccc3nc(SCC(=O)N4CCOCC4)sc3c2)cc1 the results were RBX1-CUL1 inh 5.
